Reference: PubChem BioAssay
Entries with a potency or affinity are not part of this list. Inconclusive results are not listed. The source made the active and inactive calls. Unless noted, how the calls were made is not given here.

Columns and labels:
[1] = cytotoxicity in PAX8-dependent RMG-1 cells, dose response, cell-based, cherry-pick (AID 687029;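 active means signal drop whose fitted half-maximal concentration is at most twice the top valid dose, in every test run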;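 further: cells exposed to compound for 96 hours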)
[2] = cytotoxicity in IOSE-T80 ovarian epithelial cells, dose response, selectivity assay for PAX8 inhibitor project, cell-based, cherry-pick (AID 687032;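 active means fitted half-maximal concentration for viability loss no higher than twice the top valid dose, in every repeat run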;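 further: cells exposed to compound for 96 h before reading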)
[3] = inhibitors of CMV-promoter luciferase reporter, dose response, counter-screen for Pax8 inhibitor project, cell-based, HEK293, luminescence, dry powder (AID 743020;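 active means signal-lowering compounds whose fitted half-maximal concentration is at or below twice the top tested dose in every run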;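 further: HEK293 cells stably expressing the CMV luciferase reporter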)
[4] = non-specific cell cytotoxicity, dose response, cytotoxicity control for PAX8 inhibitor project, plate reader, dry powder samples (AID 743021)
[5] = IOSE-T80 ovarian epithelial cell cytotoxicity, dose response, cytotoxicity control for PAX8 inhibitor project, plate reader, dry powder samples (AID 743045);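 further: more negative values mean more cell killing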
[6] = A2780 ovarian cancer cell cytotoxicity, dose response, cytotoxicity control, plate reader, dry powder samples (AID 743046)
[7] = cytotoxicity in OVCAR8 ovarian cancer cells, dose response, PAX8 project, cell-based, plate reader, dry powder samples (AID 743197)

Measured: outcome

C[C@@H]1CN([C@@H](C)CO)C(=O)c2cc(NC(=O)Nc3ccc(C(F)(F)F)cc3)ccc2O[C@@H](C)CCCCO[C@H]1CN(C)Cc1ccncc1
not listed: [7]
inactive: all other assays above

C[C@@H]1CCCCO[C@@H](CN(C)Cc2ccccc2)[C@H](C)CN([C@@H](C)CO)C(=O)c2cc(NC(=O)Nc3ccc(C(F)(F)F)cc3)ccc2O1
not listed: [6] | [7]
inactive: all other assays above

C[C@@H]1CN([C@H](C)CO)C(=O)c2cc(NC(=O)Nc3ccc4c(c3)OCO4)ccc2O[C@@H](C)CCCCO[C@H]1CN(C)Cc1ccc(C(F)(F)F)cc1
not listed: [6] | [7]
inactive: all other assays above

C[C@@H]1CN([C@@H](C)CO)S(=O)(=O)c2ccc(C#C[C@@H](C)O)cc2O[C@H]1CN(C)Cc1ccc(-c2ccccc2)cc1
inactive: all assays above

Cc1cccc(S(=O)(=O)N2CCCCN3[C@H](CO)[C@H](c4ccc(C#CC(C)C)cc4)[C@H]3C2)c1
not listed: [5] | [7]
inactive: all other assays above

Cc1ccc(S(=O)(=O)Nc2ccc3c(c2)C(=O)N([C@H](C)CO)C[C@@H](C)[C@@H](CN(C)Cc2ccc(C(F)(F)F)cc2)OCCCC[C@@H](C)O3)cc1
not listed: [5] | [7]
inactive: all other assays above

COc1cccc(S(=O)(=O)Nc2ccc3c(c2)[C@@H]2C[C@@H](CC(=O)NCc4ccc(Cl)cc4)O[C@@H](CO)[C@@H]2O3)c1
inactive: all assays above

C[C@H]1CCCCO[C@H](CN(C)C(=O)Nc2ccc(C(F)(F)F)cc2)[C@@H](C)CN([C@@H](C)CO)C(=O)c2cc(NC(=O)CCC(F)(F)F)ccc2O1
inactive: all assays above

C[C@H](CO)N1C[C@H](C)[C@H](CN(C)Cc2ccc(C(F)(F)F)cc2)OCCCC[C@H](C)Oc2ccc(NC(=O)Nc3ccc4c(c3)OCO4)cc2C1=O
inactive: all assays above

O=C(C[C@@H]1C[C@H]2c3cc(NS(=O)(=O)c4ccc(F)cc4)ccc3O[C@H]2[C@H](CO)O1)NCc1ccc(Cl)cc1
not listed: [5] | [7]
inactive: all other assays above

COc1cccc(-c2ccc3c(c2)[C@@H]2[C@@H](CCN2S(=O)(=O)c2ccccc2OC)[C@H](CO)N3C)c1
not listed: [7]
inactive: all other assays above

C[C@@H]1CN([C@H](C)CO)C(=O)c2cc(NS(=O)(=O)c3ccc(Cl)cc3)ccc2O[C@@H](C)CCCCO[C@H]1CN(C)Cc1ccc2c(c1)OCO2
not listed: [7]
inactive: all other assays above

COc1cccc(S(=O)(=O)N2CC[C@@H]3[C@@H](CO)Nc4ccc(-c5ccccc5OC)cc4[C@@H]32)c1
not listed: [5] | [7]
inactive: all other assays above

C[C@@H]1CN([C@@H](C)CO)C(=O)Cc2cc(NC(=O)Nc3ccc4c(c3)OCO4)ccc2O[C@H]1CN(C)CC1CCCCC1
inactive: all assays above

O=C(Nc1ccccc1F)N1CCCCN2[C@@H](CO)[C@@H](c3ccc(/C=C/c4ccccc4)cc3)[C@@H]2C1
inactive: all assays above
